Measured values as given in PubChem BioAssay (NCI).
The panel holds about 79,000 compounds, 15% with a hit somewhere; the sample as a whole holds those more often. Values without a mark were called inactive. Activity calls are given as the source filed them. No stated cut-off is given here; in the data, active means growth inhibition above about 70%; inactive means the rest.

Assay: NCI Yeast Anticancer Drug Screen. Data for the mlh1 strain (AID 171);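 further: 0% = growth of vehicle-treated control cultures of the same strain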
Conditions: S. cerevisiae mlh1 strain growth inhibition, hits give high values
Procedure: Growth inhibition of yeast strains with defined genetic alterations is measured as a screen for potential anti-cancer activity. Selected strains with alterations in DNA damage repair or cell cycle control were exposed to compounds and growth inhibition was measured relative to vehicle treated controls. The strain used in this assay is mlh1

CC(C)(CN1CCCCC1)C(=O)CC(SCCS(=O)(=O)O)c1ccccc1 (stereo not given)
growth inhibition (at 1.2 µM): 0% | growth inhibition (at 3.7 µM): 2% | growth inhibition (at 11.0 µM): 3% | growth inhibition (at 33.0 µM): 6% | growth inhibition (at 100.0 µM): 13%

CC(C)OC(=O)NNc1cccc(Cl)c1
growth inhibition (at 1.2 µM): -1% | growth inhibition (at 3.7 µM): 4% | growth inhibition (at 11.0 µM): 55% | growth inhibition (at 33.0 µM): 98% (active) | growth inhibition (at 100.0 µM): 99% (active)

COC(=O)C(Cc1c[nH]c2ccccc12)N1CN(C)c2ccccc2C1=O (stereo not given)
growth inhibition (at 1.2 µM): 2% | growth inhibition (at 3.7 µM): 0% | growth inhibition (at 11.0 µM): 0% | growth inhibition (at 33.0 µM): 6% | growth inhibition (at 100.0 µM): 99% (active)

CC1=CN2C(c3ccccc3)=NON(c3ccc(C)cn3)C2C=C1 (stereo not given)
growth inhibition (at 1.2 µM): 0% | growth inhibition (at 3.7 µM): -2% | growth inhibition (at 11.0 µM): -3% | growth inhibition (at 33.0 µM): -1% | growth inhibition (at 100.0 µM): -4%

CCC(OC(C)=O)C1CC(C(C)C)CCC1C (stereo not given)
growth inhibition (at 1.2 µM): 0% | growth inhibition (at 3.7 µM): 1% | growth inhibition (at 11.0 µM): 4% | growth inhibition (at 33.0 µM): 8% | growth inhibition (at 100.0 µM): 54%

CC(C)=CCc1c2c(c(O)c3c(=O)c(-c4ccc(O)c(O)c4)coc13)C=CC(C)(C)O2
growth inhibition (at 1.2 µM): 5% | growth inhibition (at 3.7 µM): 14% | growth inhibition (at 11.0 µM): 90% (active) | growth inhibition (at 33.0 µM): 93% (active) | growth inhibition (at 100.0 µM): 86% (active)

CC(=O)/C=C/c1cc([N+](=O)[O-])ccc1O
growth inhibition (at 1.2 µM): -6% | growth inhibition (at 3.7 µM): 3% | growth inhibition (at 11.0 µM): 33% | growth inhibition (at 33.0 µM): 98% (active) | growth inhibition (at 100.0 µM): 99% (active)

CC(=O)CC(c1ccccc1)c1c(O)c2ccccc2oc1=O (stereo not given)
growth inhibition (at 1.2 µM): -15% | growth inhibition (at 3.7 µM): -3% | growth inhibition (at 11.0 µM): 3% | growth inhibition (at 33.0 µM): 43% | growth inhibition (at 100.0 µM): 85% (active)
